# PubChem BioAssay (Tox21)
# A number with no mark means an inactive call. Records with an inconclusive call do not appear. Where a call stands in place of a potency, no number is given. The source made the active and inactive calls. Unless noted, calls follow the shape of the dose curve; as a rule, active = well fitted curve in the direction sought with a large enough effect in the repeat runs; inconclusive = weak or mixed curves; inactive = no such curve, though single readings can be large; an effect the other way counts as inactive or inconclusive.
# Assays:
# [1] = target: Progesterone receptor (Homo sapiens) (UniProt P06401); test: qHTS assay to identify small molecule agonists of the progesterone receptor (PR) signaling pathway (AID 1346784; calls by dose curve; also: nearly all actives have a fitted effect of over 30% in size)
# Sequence of Progesterone receptor (Homo sapiens) (P06401 whole entry, looked up): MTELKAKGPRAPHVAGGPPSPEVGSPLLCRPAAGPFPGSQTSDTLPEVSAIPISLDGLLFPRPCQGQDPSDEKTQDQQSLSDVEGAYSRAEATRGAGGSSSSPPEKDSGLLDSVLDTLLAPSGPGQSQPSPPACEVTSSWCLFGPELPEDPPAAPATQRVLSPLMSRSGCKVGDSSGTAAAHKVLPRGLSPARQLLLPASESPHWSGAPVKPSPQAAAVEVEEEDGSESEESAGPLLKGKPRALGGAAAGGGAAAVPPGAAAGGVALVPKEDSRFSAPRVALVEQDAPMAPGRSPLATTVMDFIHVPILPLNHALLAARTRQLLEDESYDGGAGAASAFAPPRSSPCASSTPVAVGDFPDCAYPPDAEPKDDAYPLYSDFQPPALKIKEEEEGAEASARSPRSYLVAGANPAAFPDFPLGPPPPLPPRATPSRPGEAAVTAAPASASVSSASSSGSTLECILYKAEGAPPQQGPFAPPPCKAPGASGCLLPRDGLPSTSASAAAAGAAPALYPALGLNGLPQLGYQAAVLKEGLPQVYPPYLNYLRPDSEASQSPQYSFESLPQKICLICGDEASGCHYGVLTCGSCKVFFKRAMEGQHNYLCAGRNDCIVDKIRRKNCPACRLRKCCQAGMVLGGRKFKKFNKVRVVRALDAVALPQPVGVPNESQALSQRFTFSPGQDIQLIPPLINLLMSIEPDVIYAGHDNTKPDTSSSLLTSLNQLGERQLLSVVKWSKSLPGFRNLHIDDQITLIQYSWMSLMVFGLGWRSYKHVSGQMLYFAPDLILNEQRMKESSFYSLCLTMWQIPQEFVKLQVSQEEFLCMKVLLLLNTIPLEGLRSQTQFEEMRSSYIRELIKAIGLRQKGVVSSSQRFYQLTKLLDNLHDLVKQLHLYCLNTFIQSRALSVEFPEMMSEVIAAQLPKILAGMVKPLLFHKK
# How it was run: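 PR-UAS-bla HEK 293T cells carrying a UAS-driven beta-lactamase reporter were seeded in medium with 2% charcoal-stripped FBS, preincubated 6 hr at 37C, then exposed to compounds in DMSO for 16 hr; agonism was read by LiveBLAzer B/G FRET fluorescence.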
# [2] = target: Progesterone receptor (Homo sapiens) (UniProt P06401); test: qHTS assay to identify small molecule antagonists of the progesterone receptor (PR) signaling pathway (AID 1346795; active = well fitted inhibition curve with a large enough effect in the signal ratio in the repeat runs, not every such curve was filed as active; the % refers to the signal ratio)
# How it was run: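 PR-UAS-bla HEK293T cells carrying a UAS-driven beta-lactamase reporter were plated in medium with 2% charcoal-stripped FBS and rested 6 hr at 37C. Compounds were added with 1 nM R5020 (final) for 16 hr, then FRET substrate loaded 2 hr at room temperature.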
# [3] = qHTS assay to identify small molecule antagonists of the progesterone receptor (PR) signaling pathway - cell viability counter screen (AID 1346798); also: series mostly up to about 92 µM; nearly all actives have a fitted effect of over 50% in size
# How it was run: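 PR-UAS-bla HEK293T cells in medium with 2% charcoal-stripped FBS were treated with compounds plus R5020 for 16 hr at 37C. Cell viability was then read by CellTiter-Glo luminescence after 30 min at room temperature in the same wells.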
# [4] = qHTS assay to identify small molecule agonists of the progesterone receptor (PR) signaling pathway - cell viability counter screen (AID 1346799; calls by dose curve; also: nearly all actives have a fitted effect of over 45% in size)
# How it was run: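 PR-UAS-bla HEK293T cells, 3,000 per well in medium with 2% charcoal-stripped FBS, were preincubated 6 hr at 37C, then exposed to compounds for 16 hr; viability was read as CellTiter-Glo luminescence after 30 min at room temperature.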
# [5] = qHTS assay to identify small molecule agonists of the TGF-beta/Smad signaling pathway - cell viability counter screen (AID 1346829); also: top concentration of the series differs between compounds; nearly all actives have a fitted effect of over 45% in size
# How it was run: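 Luminescence from CellTiter-Glo, read after a 30 min room-temperature incubation, gives cell viability of SBE-bla HEK 293T cells treated 5 hr with compounds at 37 C.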
# [6] = qHTS assay to identify small molecule agonists of the TGF-beta/Smad signaling pathway (AID 1346859; active = well fitted activation curve with a large enough effect in the signal ratio in the repeat runs, not every such curve was filed as active; the % refers to the signal ratio; also: series mostly up to about 77 µM)
# How it was run: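 HEK 293T cells stably carrying a beta-lactamase reporter driven by the Smad binding element were seeded overnight, exposed to DMSO-dissolved compounds for 5 hr at 37 C, 5% CO2, then loaded with FRET substrate for 2 hr at room temperature.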
# [7] = Human pregnane X receptor (PXR) small molecule agonists, qHTS cell viability counter screen (AID 1346977); also: nearly all actives have a fitted effect of over 50% in size; also: potency is read from the fitted curve at half-maximal effect
# How it was run: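 PXR-Luc HepG2 cells in medium with 5% charcoal-stripped FBS were pre-incubated 5hr, then exposed to compounds for 24hr at 37C. Viability was read in the same wells by CellTiter-Fluor fluorescence, reagent added after 23hr with a 1hr incubation.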
# [8] = Caspase-3/7 induction in HepG2 cells by small molecules, qHTS assay (AID 1346978); also: nearly all actives have a fitted effect of over 15% in size; also: potency is read from the fitted curve at half-maximal effect
# How it was run: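 Wild-type HepG2 cells (2,000/well) were settled 5 h at 37 C, 5% CO2, then exposed to compounds in DMSO for 17 h. Caspase-3/7 activity was read by luminescence 30 min after adding Caspase-Glo 3/7 reagent at room temperature.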
# [9] = Caspase-3/7 induction in CHO-K1 cells by small molecules, qHTS assay (AID 1346980); also: nearly all actives have a fitted effect of over 15% in size
# How it was run: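 Wild-type cells were seeded at 1,500 per well and settled 5 hr at 37 C, 5% CO2, then exposed to DMSO-dissolved compounds for 17 hr. Caspase-Glo 3/7 reagent was added, and luminescence was read after 30min at room temperature.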
# [10] = Caspase-3/7 induction in HepG2 cells by small molecules, qHTS cell viability counter screen (AID 1346981); also: series mostly up to about 92 µM; nearly all actives have a fitted effect of over 30% in size
# How it was run: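 Fluorescence read-out of live-cell protease activity (CellTiter-Fluor) after 1 hr with reagent. This was measured in the same wells as the caspase-3/7 luminescence, on HepG2 cells exposed to DMSO-dissolved compounds for 16 hr at 37 C.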
# [11] = target: Nuclear receptor subfamily 1 group I member 2 (Homo sapiens) (UniProt O75469); test: Human pregnane X receptor (PXR) small molecule agonists, qHTS assay (AID 1346982); also: nearly all actives have a fitted effect of over 35% in size
# Sequence of Nuclear receptor subfamily 1 group I member 2 (Homo sapiens) (O75469 whole entry, looked up): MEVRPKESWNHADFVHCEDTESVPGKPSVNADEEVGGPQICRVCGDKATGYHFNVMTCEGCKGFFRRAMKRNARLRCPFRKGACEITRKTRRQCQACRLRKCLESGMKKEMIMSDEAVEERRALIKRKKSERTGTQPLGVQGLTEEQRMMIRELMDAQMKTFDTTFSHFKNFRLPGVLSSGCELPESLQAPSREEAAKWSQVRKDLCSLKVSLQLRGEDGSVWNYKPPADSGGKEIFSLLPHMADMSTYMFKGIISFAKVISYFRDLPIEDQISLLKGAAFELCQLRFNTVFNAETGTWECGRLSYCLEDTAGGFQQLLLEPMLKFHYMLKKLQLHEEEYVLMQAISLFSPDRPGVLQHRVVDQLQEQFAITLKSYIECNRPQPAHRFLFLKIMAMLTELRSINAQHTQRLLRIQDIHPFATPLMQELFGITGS
# How it was run: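 HepG2 PXR-Luc reporter line, 5% charcoal-stripped FBS; 5 hr pre-incubation, compound (DMSO) 24 hr at 37 C/5% CO2; ONE-Glo 30 min RT; luminescence read-out.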
# [12] = target: Cytochrome P450 2D6 (Homo sapiens) (UniProt P10635); test: Cytochrome P450 Family 2 Subfamily D Member 6 (CYP2D6) small molecule antagonists: luciferase reporter qHTS assay (AID 1671196); also: nearly all actives have a fitted effect of over 50% in size; also: potency is read from the fitted curve at half-maximal effect; as to activity change, negative = inhibition: series mostly up to about 120 µM
# Sequence of Cytochrome P450 2D6 (Homo sapiens) (P10635 whole entry, looked up): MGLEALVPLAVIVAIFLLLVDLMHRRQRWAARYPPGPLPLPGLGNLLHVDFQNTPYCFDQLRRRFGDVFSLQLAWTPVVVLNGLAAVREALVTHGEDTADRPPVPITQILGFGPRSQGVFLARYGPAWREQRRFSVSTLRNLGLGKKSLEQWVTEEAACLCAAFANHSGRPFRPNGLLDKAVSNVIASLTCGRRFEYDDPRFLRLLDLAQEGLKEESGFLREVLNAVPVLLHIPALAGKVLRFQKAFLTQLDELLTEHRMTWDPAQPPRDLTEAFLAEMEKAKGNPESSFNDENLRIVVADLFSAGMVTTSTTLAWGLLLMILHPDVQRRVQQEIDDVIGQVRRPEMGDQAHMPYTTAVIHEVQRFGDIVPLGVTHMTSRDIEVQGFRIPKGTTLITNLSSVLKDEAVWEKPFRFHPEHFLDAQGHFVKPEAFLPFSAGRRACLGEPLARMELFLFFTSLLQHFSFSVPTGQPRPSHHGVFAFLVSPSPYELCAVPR
# How it was run: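 Luminogenic proluciferin substrate, CYP2D6 enzyme; 10 min RT preincubation with compound, NADPH regeneration system added, 1 h RT. Stop/detection reagent, 20 min RT, luminescence read (RLU). Signal proportional to CYP activity.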
# [13] = target: Cytochrome P450 2C19 (Homo sapiens) (UniProt P33261); test: Cytochrome P450 Family 2 Subfamily C Member 19 (CYP2C19) small molecule antagonists: luciferase reporter qHTS assay (AID 1671197); also: nearly all actives have a fitted effect of over 65% in size; also: potency is read from the fitted curve at half-maximal effect; as to activity change, negative = inhibition: series mostly up to about 120 µM
# Sequence of Cytochrome P450 2C19 (Homo sapiens) (P33261 whole entry, looked up): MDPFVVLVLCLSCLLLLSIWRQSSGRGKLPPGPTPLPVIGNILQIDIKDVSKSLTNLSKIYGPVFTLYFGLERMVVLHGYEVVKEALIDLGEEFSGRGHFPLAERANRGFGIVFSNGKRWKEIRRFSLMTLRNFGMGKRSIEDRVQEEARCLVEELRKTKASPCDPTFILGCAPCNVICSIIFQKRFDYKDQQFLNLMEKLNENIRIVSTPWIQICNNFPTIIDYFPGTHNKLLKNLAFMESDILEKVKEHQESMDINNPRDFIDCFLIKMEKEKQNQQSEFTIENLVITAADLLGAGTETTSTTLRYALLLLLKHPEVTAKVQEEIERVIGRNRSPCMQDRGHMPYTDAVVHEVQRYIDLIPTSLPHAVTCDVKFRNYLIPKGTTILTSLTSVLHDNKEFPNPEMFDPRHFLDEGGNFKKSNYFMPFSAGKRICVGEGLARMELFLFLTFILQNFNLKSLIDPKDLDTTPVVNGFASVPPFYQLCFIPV
# How it was run: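 CYP2C19 P450-Glo, 1536-well qHTS. Cpd + enzyme/proluciferin substrate 10 min RT; + NADPH regen, 37C 1 h; stop with luciferin detection reagent, 20 min RT, luminescence (RLU). Pos ctrl ketoconazole.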
# [14] = target: Thyrotropin-releasing hormone receptor (Homo sapiens) (UniProt P34981); test: qHTS assay to identify small molecule antagonists of the thyrotropin-releasing hormone receptor (TRHR) signaling pathway (AID 1346877; active = well fitted inhibition curve with a large enough effect in the repeat runs, not every such curve was filed as active; also: series mostly up to about 51 µM)
# Sequence of Thyrotropin-releasing hormone receptor (Homo sapiens) (P34981 whole entry, looked up): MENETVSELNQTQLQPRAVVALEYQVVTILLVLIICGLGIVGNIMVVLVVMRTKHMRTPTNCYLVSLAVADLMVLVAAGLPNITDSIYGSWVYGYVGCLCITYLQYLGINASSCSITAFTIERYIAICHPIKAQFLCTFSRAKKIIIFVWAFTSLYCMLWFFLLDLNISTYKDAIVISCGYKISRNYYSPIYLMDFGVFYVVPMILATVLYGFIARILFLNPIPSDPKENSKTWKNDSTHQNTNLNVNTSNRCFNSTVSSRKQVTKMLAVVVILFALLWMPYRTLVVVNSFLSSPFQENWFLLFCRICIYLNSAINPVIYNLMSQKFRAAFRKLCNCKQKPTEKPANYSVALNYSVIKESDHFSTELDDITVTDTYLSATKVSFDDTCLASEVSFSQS
# How it was run: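 HEK293/TRHR cells, 18 h, 37 °C; Ca2+ dye 2 h; cpd 5 min RT; TRH 1 nM final; fluorescence read 3 min, 1 s intervals; 15 concs, triplicate.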
# [15] = target: Thyrotropin-releasing hormone receptor (Homo sapiens) (UniProt P34981); test: qHTS assay to identify small molecule agonists of the thyrotropin-releasing hormone receptor (TRHR) signaling pathway (AID 1346891; calls by dose curve; also: series mostly up to about 58 µM)
# How it was run: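 TRHR-expressing HEK293 cells were plated 18 h at 37 °C/5% CO2, loaded with calcium dye 2 h at 37 °C, then given compound in DMSO; fluorescence was read kinetically for 3 min at 1 s intervals.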
# [16] = Caspase-3/7 induction in CHO-K1 cells by small molecules, qHTS cell viability counter screen (AID 1346979); also: nearly all actives have a fitted effect of over 35% in size; also: potency is read from the fitted curve at half-maximal effect
# How it was run: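 Wild-type CHO-K1 cells were seeded at 1,500 per well, rested 5hr at 37 C, then exposed to compounds in DMSO. After 16hr, CellTiter-Fluor reagent was added and fluorescence read 1hr later as the viability measure.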
# [17] = qHTS assay to identify small molecule antagonists of the TGF-beta/Smad signaling pathway - cell viability counter screen (AID 1346824); also: nearly all actives have a fitted effect of over 50% in size
# How it was run: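 SBE-bla HEK 293T cells were plated overnight at 37 C, then given compounds in DMSO plus TGF-beta1 (added as 0.25 ng/mL solution) for 5 hr. After the bla read, CellTiter-Glo was added to the same wells and luminescence read after 30 min at room temperature.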
# [18] = target: Nuclear receptor subfamily 1 group I member 2 (Homo sapiens) (UniProt O75469); test: CYP3A4 induction through human pregnane X receptor (PXR) by small molecules, qHTS assay (AID 1346984); also: nearly all actives have a fitted effect of over 40% in size
# How it was run: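 HepG2-derived DPX-2 line carrying PXR plus a CYP3A4-promoter luciferase reporter; cells plated 5 hr, compound-exposed 24 hr at 37C. CYP3A4 activity probed with 3uM (final) Luciferin-IPA for 3hr, then luciferase read after One-Glo.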
# [19] = target: Nuclear receptor subfamily 1 group I member 2 (Homo sapiens) (UniProt O75469); test: Human pregnane X receptor (PXR) activation by small molecules, qHTS assay (AID 1346985); also: nearly all actives have a fitted effect of over 40% in size
# How it was run: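 DPX-2 cells (HepG2 co-transfected with a PXR response element and a CYP3A4-promoter luciferase construct) were seeded at 2,000 per well, rested 5 hr at 37C, then exposed to DMSO-dissolved compounds for 24 hr. Activation was read as luciferase luminescence.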
# [20] = target: Nuclear receptor subfamily 1 group I member 2 (Rattus norvegicus) (UniProt Q9R1A7); test: Rat pregnane X receptor (rPXR) activation by small molecules, qHTS assay (AID 1346983); conditions: rPXR luciferase reporter cells, One-Glo luminescence, 24 h; hits give high values; also: nearly all actives have a fitted effect of over 20% in size
# Sequence of Nuclear receptor subfamily 1 group I member 2 (Rattus norvegicus) (Q9R1A7 whole entry, looked up): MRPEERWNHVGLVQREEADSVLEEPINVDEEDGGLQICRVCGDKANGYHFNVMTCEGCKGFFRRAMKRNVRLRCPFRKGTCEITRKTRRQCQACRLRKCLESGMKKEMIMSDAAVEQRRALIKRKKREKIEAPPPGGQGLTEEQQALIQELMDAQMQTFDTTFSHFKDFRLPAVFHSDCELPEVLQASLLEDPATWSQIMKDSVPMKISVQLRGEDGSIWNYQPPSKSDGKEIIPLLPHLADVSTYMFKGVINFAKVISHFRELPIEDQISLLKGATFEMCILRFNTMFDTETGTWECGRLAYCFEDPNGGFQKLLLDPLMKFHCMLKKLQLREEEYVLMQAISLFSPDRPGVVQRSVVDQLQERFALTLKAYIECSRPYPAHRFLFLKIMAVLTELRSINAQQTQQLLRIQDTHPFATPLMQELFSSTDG
# How it was run: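 Cell-based rPXR luciferase reporter assay, 2,000 cells per well, rested 5hr at 37 C before compound addition in DMSO, then 24 hr at 37 C. One-Glo reagent was added and luminescence read after 30 min at room temperature.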
smiles,measurement,setting,value
COc1cc2nc(N3CCN(C(=O)c4ccco4)CC3)nc(N)c2cc1OC,activation,[1],4.29% [at 19 µM]
same,"activity change, negative = inhibition",[2],5.13% [at 18.9 µM]
same,"activity change, negative = cytotoxicity",[3],-16.5% [at 18.9 µM]
same,"activity change, negative = cytotoxicity",[4],2.28% [at 19 µM]
same,"activity change, negative = cytotoxicity",[5],0.758% [at 15.8 µM]
same,activation,[6],-4.52% [at 15.8 µM]
same,Potency,[7],11.6 µM (active)
same,caspase activation,[8],12.8% [at 19 µM]
same,caspase-3/7 activation,[9],0.614% [at 19 µM]
same,"activity change, negative = cytotoxicity",[10],-12% [at 19 µM]
same,activation,[11],6.3% [at 19 µM]
same,"activity change, negative = inhibition",[12],-17.8% [at 23.6 µM]
same,"activity change, negative = inhibition",[13],16.3% [at 23.6 µM]
C=C(C)c1cccc(C(=C)C)c1,Potency,[1],inactive
same,Potency,[2],inactive
same,Potency,[3],inactive
same,Potency,[4],inactive
same,Potency,[5],inactive
same,Potency,[6],inactive
same,Potency,[14],inactive
same,outcome,[15],inactive
same,Potency,[7],inactive
same,Potency,[8],inactive
same,Potency,[16],inactive
same,Potency,[9],inactive
same,Potency,[10],inactive
same,Potency,[11],inactive
same,Potency,[12],inactive
same,Potency,[13],inactive
CC(C)(C)c1ccc(C(O)CCCN2CCC(C(O)(c3ccccc3)c3ccccc3)CC2)cc1 (centres undefined),Potency,[1],inactive
same,Potency,[2],inactive
same,Potency,[3],inactive
same,Potency,[4],inactive
same,Potency,[17],inactive
same,Potency,[7],inactive
same,Potency,[8],11.9 µM (active)
same,Potency,[16],11.9 µM (active)
same,Potency,[11],inactive
same,Potency,[13],inactive
CN(C)CCN1CCN(c2cccc(Cl)c2)C1=O,Potency,[1],inactive
same,Potency,[2],inactive
same,Potency,[3],inactive
same,Potency,[17],inactive
same,Potency,[5],inactive
same,Potency,[6],inactive
same,Potency,[14],inactive
same,outcome,[15],inactive
same,Potency,[7],inactive
same,Potency,[8],inactive
same,Potency,[16],inactive
same,Potency,[9],inactive
same,Potency,[10],inactive
same,Potency,[11],inactive
COCCOc1cc2cc(C(=O)NC3CCN(C(C)C)CC3)n(CC(=O)Nc3ccc(Cl)cn3)c2cn1,Potency,[1],inactive
same,Potency,[2],inactive
same,Potency,[3],inactive
same,Potency,[17],inactive
same,Potency,[5],inactive
same,Potency,[6],inactive
same,Potency,[14],inactive
same,outcome,[15],inactive
same,Potency,[7],53.9 µM (active)
same,Potency,[8],inactive
same,Potency,[16],inactive
same,Potency,[9],inactive
same,Potency,[10],inactive
same,Potency,[11],inactive
same,Potency,[12],inactive
[Cl][Pt-2]([Cl])([Cl])[Cl],Potency,[1],inactive
same,Potency,[2],inactive
same,Potency,[3],inactive
same,Potency,[17],inactive
same,Potency,[5],inactive
same,Potency,[6],inactive
same,Potency,[14],inactive
same,outcome,[15],inactive
same,Potency,[7],inactive
same,Potency,[8],inactive
same,Potency,[9],inactive
same,Potency,[10],inactive
same,Potency,[11],inactive
same,Potency,[12],40.1 µM (active)
same,Potency,[13],22.6 µM (active)
Cc1nc(-c2ccc(Cl)cc2)oc1COC(C)(C)C(=O)O,Potency,[1],inactive
same,Potency,[2],inactive
same,Potency,[3],inactive
same,Potency,[17],inactive
same,Potency,[5],inactive
same,Potency,[6],inactive
same,Potency,[14],inactive
same,outcome,[15],inactive
same,Potency,[7],inactive
same,Potency,[8],inactive
same,Potency,[16],inactive
same,Potency,[9],inactive
same,Potency,[10],inactive
same,Potency,[11],inactive
same,Potency,[18],inactive
same,Potency,[19],inactive
same,Potency,[12],inactive
same,Potency,[13],inactive
C[C@@H](O)[C@H](N)C(=O)O,activation,[1],0.125% [at 19 µM]
same,"activity change, negative = inhibition",[2],8.03% [at 18.9 µM]
same,"activity change, negative = cytotoxicity",[3],-0.923% [at 18.9 µM]
same,"activity change, negative = cytotoxicity",[4],-6.31% [at 19 µM]
same,"activity change, negative = cytotoxicity",[5],1.96% [at 15.8 µM]
same,activation,[6],0.576% [at 15.8 µM]
same,"activity, negative = inhibition",[14],12.1% [at 10.5 µM]
same,activation,[15],0.352% [at 11.8 µM]
same,"activity change, negative = cytotoxicity",[7],14% [at 19 µM]
same,caspase activation,[8],-1.24% [at 19 µM]
same,caspase-3/7 activation,[9],-0.26% [at 19 µM]
same,"activity change, negative = cytotoxicity",[10],-2.32% [at 19 µM]
same,activation,[11],-12.7% [at 19 µM]
same,max activation,[20],-1.79%
same,Potency,[18],inactive
same,Potency,[19],inactive
same,"activity change, negative = inhibition",[12],-2.59% [at 23.6 µM]
same,"activity change, negative = inhibition",[13],6.88% [at 23.6 µM]
